High-throughput results (PubChem)
Hits are enriched below; roughly 4.7% of the tested compounds scored in any of these assays.
DUSP3 inh – VHR1 phosphatase inhibitors, primary screen, biochemical, absorbance, uHTS | recombinant VHR phosphatase, pNPP absorbance | inhibition, % at 13.3 µM | 290,000 tested, 0.52% active; in the data active means inhibition above about 50%
Target sequence (P51452 whole entry, looked up): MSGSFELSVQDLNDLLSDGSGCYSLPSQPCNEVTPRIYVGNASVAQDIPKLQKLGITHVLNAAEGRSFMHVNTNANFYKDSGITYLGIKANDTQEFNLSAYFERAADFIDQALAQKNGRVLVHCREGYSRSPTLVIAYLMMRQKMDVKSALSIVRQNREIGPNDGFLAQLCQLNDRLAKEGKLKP
RecA intein inh – Mtb RecA intein splicing inhibitors, primary screen, biochemical, fluorescence, HTS | 290,000 tested, 0.75% active | cell-free RecA intein splicing | inhibition, % (test concentration not listed); in the data active means inhibition above about 30%
CCHF vOTU inh – CCHFV vOTU protease inhibitors, primary screen, biochemical, Pep-AMC substrate, fluorescence. Crimean-Congo hemorrhagic fever virus L polyprotein viral ovarian tumor (vOTU) protease …. inhibition, % at 11.5 µM. 370,000 tested, 0.55% active. AID 651958, 2012; in the data active means inhibition above about 30%
GDH-TPI counter-1 – GDH-TPI coupling enzyme inhibitors, primary screen, artefact control for M. tuberculosis FBA inhibitor project, biochemical, absorbance, full deck | GDH-TPI coupled enzyme counterscreen, NADH absorbance | inhibition, % at 4.8 µM | 360,000 tested, 1.2% active; in the data active means inhibition above about 30%
SARS 3CLpro inh – SARS-CoV 3CLpro protease inhibitors, primary screen, biochemical, quenched FRET | Replicase polyprotein 1ab (Severe acute respiratory syndrome coronavirus), P0C6X7 | recombinant SARS-CoV 3CLpro, quenched FRET peptide cleavage | inhibition, % at 6 µM | 290,000 tested, 0.14% active | AID 1706, 2009; in the data active means inhibition above about 12%
FBA Mtb inh – Mtb FBA enzyme inhibitors, primary screen, biochemical, fluorescence, strain H37Rv | purified M. tuberculosis FBA, fluorescence read-out | AID 588726, 2011 | 360,000 tested, 2.3% active | inhibition, % at 1 µM
Target sequence (P9WQA3 whole entry, looked up): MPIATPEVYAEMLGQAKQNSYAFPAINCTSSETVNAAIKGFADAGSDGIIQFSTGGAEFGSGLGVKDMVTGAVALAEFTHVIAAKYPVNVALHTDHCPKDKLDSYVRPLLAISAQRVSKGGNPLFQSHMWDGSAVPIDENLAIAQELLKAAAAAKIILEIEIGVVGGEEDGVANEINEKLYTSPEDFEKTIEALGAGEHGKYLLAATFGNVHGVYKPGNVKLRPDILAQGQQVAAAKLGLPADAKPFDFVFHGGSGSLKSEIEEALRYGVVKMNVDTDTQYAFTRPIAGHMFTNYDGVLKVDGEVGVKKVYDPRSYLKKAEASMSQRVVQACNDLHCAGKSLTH
Mtb FBA inh conf – M. tuberculosis aldolase blockers, biochemical, fluorescence, strain H37Rv, confirmation; shares compounds with FBA Mtb inh; purified M. tuberculosis FBA, fluorescence read-out; inhibition, % at 1 µM; 5,600 tested, 78% active; AID 651616, 2012
GDH-TPI counter-2 – GDH-TPI coupling enzyme inhibitors, artefact control for M. tuberculosis FBA inhibitor project, biochemical, fluorescence, high throughput; inhibition, % at 1 µM; 5,600 tested, 81% active; GDH-TPI coupled enzyme counterscreen; AID 652141, 2013; shares compounds with FBA Mtb inh; in the data active means inhibition above about 10%
Large screens that a line does not name were inactive (follow-up assays come after a bar, where shown). Unless noted, no stated cut-off is given here; in the data, active means inhibition above about 27%; inactive means the rest.

O=C(CS(=O)(=O)c1ccccc1)c1cc2cc(F)ccc2oc1=O	FBA Mtb inh 62 (no result: CCHF vOTU inh) | Mtb FBA inh conf inactive | GDH-TPI counter-2 inactive
c1ccc(-n2cc(CN3CCC(N4CCOCC4)CC3)c(-c3ccc4c(c3)OCO4)n2)cc1	FBA Mtb inh 36 | Mtb FBA inh conf 55 | GDH-TPI counter-2 66
Cc1ccc(N2C(=O)N(CC(=O)Nc3ccc([N+](=O)[O-])cc3)C(=O)C2C)cc1 (configuration not stated)	none
CCN(CC)CC(=O)Nc1c2c(nc3ccccc13)N(C)CC2	FBA Mtb inh 48.4 | GDH-TPI counter-2 active
C#CCOc1ccc(C2C3=C(CC(C)(C)CC3=O)N(CC(=O)O)C3=C2C(=O)CC(C)(C)C3)cc1	FBA Mtb inh 92.2 | Mtb FBA inh conf inactive | GDH-TPI counter-2 inactive
FC(F)(F)c1cnc(Sc2nc3nccc(-c4ccc(Cl)cc4)n3n2)c(Cl)c1	none
CC(C)C[C@@H](CCCc1ccccc1)CCC(=O)N(c1ccccc1)c1ccccc1	none (no result: DUSP3 inh, RecA intein inh, GDH-TPI counter-1, SARS 3CLpro inh, FBA Mtb inh)
CCC(C)NC(=O)CCC(=O)Nc1ccc2nc(N3CCOCC3)cc(C)c2c1 (configuration not stated)	FBA Mtb inh 77.1 | Mtb FBA inh conf inactive | GDH-TPI counter-2 inactive
Cc1ccc(NC(=O)COCC(=O)Nc2ccc(F)cc2)cc1	none
CC1CC(C)CN(c2oc(-c3ccco3)nc2C#N)C1 (configuration not stated)	FBA Mtb inh 91 | Mtb FBA inh conf inactive | GDH-TPI counter-2 inactive
O=C(c1ccc(F)cc1)n1ccc(-c2cnc(-c3ccccc3)s2)n1	FBA Mtb inh 46.6 | Mtb FBA inh conf 81.3 | GDH-TPI counter-2 59.3
CCNC(=O)C1(C)CCN(C(=O)c2c(F)cccc2F)C1 (configuration not stated)	none (no result: DUSP3 inh, RecA intein inh, SARS 3CLpro inh)
COc1ccc(C(=O)COc2ccc(F)cc2)c(O)c1	none
CC(=O)C1=CCC(c2ccc(Cl)cc2)N(S(=O)(=O)c2ccccc2C)C1 (configuration not stated)	none (no result: DUSP3 inh, RecA intein inh, GDH-TPI counter-1, SARS 3CLpro inh)
COc1cc(/C=C/C(=O)Nc2ccncc2)cc(OC)c1OC	FBA Mtb inh 38 | Mtb FBA inh conf 74 | GDH-TPI counter-2 66
O=c1c2ccccc2n(CC(O)CN2CCOCC2)c2ccccc12 (configuration not stated)	FBA Mtb inh 32.9 (no result: DUSP3 inh) | Mtb FBA inh conf inactive | GDH-TPI counter-2 inactive
C=CCn1c(-c2ccc(N)cc2)nc2ccccc21	FBA Mtb inh 92 | Mtb FBA inh conf inactive | GDH-TPI counter-2 inactive
CCN(CC)CCN1C2=C(C(=O)CC(C)(C)C2)C(c2cccc(F)c2)C2=C1CC(C)(C)CC2=O	FBA Mtb inh 83.0 | Mtb FBA inh conf active | GDH-TPI counter-2 199.9
N#Cc1cccc(C#N)c1NCC1CCCO1 (configuration not stated)	FBA Mtb inh 97 | Mtb FBA inh conf 184 | GDH-TPI counter-2 122
CN(C)c1ccc(C(=O)NC2CCCCN(Cc3cccc(Cl)c3)C2=O)cc1 (configuration not stated)	none (no result: DUSP3 inh, RecA intein inh, GDH-TPI counter-1, SARS 3CLpro inh, FBA Mtb inh)
CCCCCc1c(O)c2ccccc2[nH]c1=O	FBA Mtb inh 29 | Mtb FBA inh conf 62 | GDH-TPI counter-2 51
CC1(C2CC2)NC(=O)N(CC(=O)NCc2ccc(Cl)cc2Cl)C1=O (configuration not stated)	none (no result: DUSP3 inh, RecA intein inh, SARS 3CLpro inh)
O=C(Nc1cccc(-c2cn3ccccc3n2)c1)C1CC1	FBA Mtb inh 36.0 | Mtb FBA inh conf 112.4 | GDH-TPI counter-2 87.5
Nc1cccc(C#Cc2ccc3c(=O)c4ccccc4oc3c2)c1	none (no result: DUSP3 inh, RecA intein inh, SARS 3CLpro inh)
Cc1c(C)c2ccc(OC(C)C(=O)NCCN3CCOCC3)c(C)c2oc1=O (configuration not stated)	FBA Mtb inh 47 | Mtb FBA inh conf active | GDH-TPI counter-2 active
COc1ccccc1NC(=O)C(=O)c1cn(CC(=O)N2CCOCC2)c2ccccc12	none
CC(=O)NC(c1ccco1)c1cc(Cl)c2ccccc2c1O (configuration not stated)	FBA Mtb inh 37 (no result: DUSP3 inh, RecA intein inh, SARS 3CLpro inh) | Mtb FBA inh conf active | GDH-TPI counter-2 active
O=C(Nc1ccc(F)cc1)C1CC(=O)n2c(nc3ccccc32)N1 (configuration not stated)	none
COc1cc(CN2CCNC(=O)C2CC(=O)N(C)CCN2CCOCC2)cc(OC)c1 (configuration not stated)	none
CC(=O)N1c2cc(S(=O)(=O)Nc3c(C)n(C)n(-c4ccccc4)c3=O)c(Br)cc2CC1C (configuration not stated)	none (no result: DUSP3 inh, RecA intein inh, GDH-TPI counter-1, SARS 3CLpro inh, FBA Mtb inh)
CCOC(=O)CNC(=O)CSc1nnc(-c2cccs2)o1	none (no result: DUSP3 inh, RecA intein inh, GDH-TPI counter-1, SARS 3CLpro inh, FBA Mtb inh)
NC(=O)c1nsc(C(=O)N(c2ccccc2F)C(C(=O)NCc2ccc(F)cc2)c2ccc(O)cc2)c1N (configuration not stated)	FBA Mtb inh 35.1 | Mtb FBA inh conf 144.6 | GDH-TPI counter-2 106.8
CCc1ccc(NS(=O)(=O)c2ccc3[nH]cc(C(=O)N4CCc5ccccc54)c(=O)c3c2)cc1	none
CCc1ccc(NC(=O)NCC2CCN(c3ccc(OC)cc3)C2)cc1 (configuration not stated)	none
O=C(Nc1ccccc1)c1ccccc1N=Cc1cccc(O)c1	FBA Mtb inh 41.2 | Mtb FBA inh conf 51.4 | GDH-TPI counter-2 39.8
O=[N+]([O-])c1ccc(Cl)cc1NCC1CCCO1 (configuration not stated)	none
COc1ccc(/C=C\c2nc(O)c([N+](=O)[O-])c(=O)[nH]2)cc1O	none
CC(C)Oc1cccc(-c2cc(C(=O)NC(=S)N(C)c3ccccc3C(=O)O)c3ccccc3n2)c1	FBA Mtb inh 42.3 | Mtb FBA inh conf inactive | GDH-TPI counter-2 inactive
COCc1nc2oc3ccccc3c(=O)c2cc1C(=O)OC	none
Cc1ccc(C)c(N2CCN(C(=S)Nc3ccc4nc(N5CCOCC5)cc(C)c4c3)CC2)c1	FBA Mtb inh 26.9 | Mtb FBA inh conf 89.1 | GDH-TPI counter-2 64.1
CCc1cc(=O)oc2cc(C)cc(OC(C)C(=O)NCc3cccnc3)c12 (configuration not stated)	FBA Mtb inh 105 | Mtb FBA inh conf active | GDH-TPI counter-2 154
CCOC(=O)Cc1cc(=O)[nH]c(Nc2nc3ccccc3o2)n1	none
COc1ccc(/C=C/C(=O)NC(=S)NNC(=O)c2ccco2)cc1OC	none
CN1CCN(c2ccc(CNC(=O)C3Cc4c(-c5ccc(Cl)cc5)ccnc4O3)cc2)CC1 (configuration not stated)	none (no result: DUSP3 inh, RecA intein inh, SARS 3CLpro inh)
N#Cc1c(Cl)nc(Cl)c2c1CCN(Cc1ccccc1)C2	FBA Mtb inh 92.6 | Mtb FBA inh conf active | GDH-TPI counter-2 active
